Each structure is given as a SMILES string. The panel holds about 83,000 compounds, 20% with a hit somewhere; the sample as a whole holds those more often.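 In brief: 96-well plates, 48 h treatment, single concentration, percent growth endpoint.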 Calls of active or inactive are those of the source. The calls were made as follows: active = growth percent below 10; inactive = the rest.

In this assay the test system is HL-60(TB) leukemia. Description: NCI-60 one-dose screen, 48 h (100 = growth as untreated, 0 = no growth, -100 = all killed). The following applies: 10 µM unless noted.
For `Nc1nnc2cc(Cl)ccc2n1`, the growth was 145% (inactive).

Turning to `O=C(Nc1ccccc1Cl)Oc1ccc2ccccc2c1`, the growth was 72.3% (inactive).

As for `COC(=O)Nc1nc2ccc(C(=O)C3CC3)cc2[nH]1`, the growth was -56.2% (active).

Take `O=C(/C=C/c1ccc2c(c1)OCO2)c1c(O)c2ccccc2oc1=O`: the growth is 77.8% (inactive).

For the compound `NS(=O)(=O)c1ccc(Nc2nc3n[nH]c(Nc4ccccc4)c3c(=O)[nH]2)cc1`, the growth was 101% (inactive).

As for `O=S(=O)(NCCO)c1ccc(OCCOc2ccc(S(=O)(=O)NCCO)cc2)cc1`, the growth is 68.4% (inactive).

Take `COc1cc(CCC[P+](c2ccccc2)(c2ccccc2)c2ccccc2)c(OC)c2c1OCO2`: the growth is 13.6% (inactive).

Regarding `O=C(N/N=C/c1ccc(O)cc1O)c1ccc(Nc2ccnc(C(F)(F)F)c2)cc1`, the growth is 44.1% (inactive).

Consider `Cc1ccc2c(c1)C(=O)C(c1c(-c3[nH]c(=O)c4ccc(C)cc4c3O)c(O)c3ccccc3c1O)=NC2=O`, for which the growth is 8.93% (active).

For `O=[N+]([O-])c1ccc(Sc2ncccn2)c([N+](=O)[O-])c1`, the growth is -31.8% (active).

`O=C(COc1ccc(/C=C2\Oc3ccccc3C2=O)cc1)c1ccc(Cl)cc1`: the growth was 94.5% (inactive).

Take `COc1cccc(/C=C2\COc3ccc(O)cc3C2=O)c1OC`: the growth was -14.5% (active).

Consider `C=C1C(=O)O[C@H]2[C@H]1CC/C(COC(=O)NCCc1cccc(OC)c1)=C\CC[C@@]1(C)O[C@@H]21`, for which the growth is 6.53% (active).

For `CO[C@@H](C)Cn1c(=O)n(C)c2cnc3ccc(-c4cncc(C(C)(C)O)c4)cc3c21`, the growth is 8.97% (active).

For the compound `Cc1cc(C(C)(C)CC(C)(C)C)ccc1OCCOCC[N+](C)(C)Cc1ccccc1`, the growth was -67.1% (active).

Take `O=C1Nc2c(ccc(Cl)c2Cl)/C1=C\c1cc(C(F)(F)F)cc(C(F)(F)F)c1`: the growth is -29.3% (active).

With `Cc1c(C(C)(C)O)cn2ncnc(Oc3ccc(NC(=O)Nc4ccc(Cl)c(C(F)(F)F)c4)cc3)c12`, the growth was 26.6% (inactive).

As for `C#CCN1C(=O)c2ccccc2N(CC#C)C12CCN(Cc1cn(CC(=O)Nc3ccccc3C(N)=O)nn1)CC2`, the growth is 86.6% (inactive).

`C/C(O)=C(\C=N\C(N)=S)C(=O)Nc1ccccc1`: the growth was 105% (inactive).

`CC(=O)OCCc1ccccc1`: the growth was 92% (inactive).

As to `COc1ccc(Nc2nc(N)nc3c(=O)[nH]ccc23)cc1`, the growth is 96.1% (inactive).

Consider `Cc1cc(-c2ccccc2)on1`, for which the growth was 89.2% (inactive).

With `CC1Cc2c(Cl)ncnc2N(C)c2ccc(Cl)cc21` (configuration not stated), the growth was 13.3% (inactive).

With `COc1cccc(Nc2ncnc3cc(NC(=O)CCl)ccc23)c1`, the growth is -49.7% (active).

For `CCN=c1sc2c(n1NC(=O)c1cc3ccc1CCc1ccc(cc1)CC3)C(=O)c1ccccc1C2=O`, the growth was -18.3% (active).

Turning to `CCCCN(CCCC)CCC(=O)c1ccc(OC)c2ccccc12`, the growth was 81.1% (inactive).

With `COc1ccc(C(=O)/C=C/c2cccnc2Nc2cc(OC)c(OC)c(OC)c2)cc1`, the growth is -23.2% (active).

As for `COc1cc(/C=C/C(=O)c2c(C)nc3ccccc3c2/C=C/c2ccc(C)cc2)cc(OC)c1OC`, the growth is 12.5% (inactive).

With `COc1ccc(-c2nc(N=Nc3c(O)[nH]c4ccccc34)nc(N3CCOCC3)c2C#N)cc1`, the growth was 90.5% (inactive).

For the compound `C=C(NC(=O)C(=C)NC(=O)c1csc(C2=NC3c4csc(n4)C4NC(=O)c5csc(n5)C(C(C)(O)C(C)O)NC(=O)C5CSC(=N5)C(=CC)NC(=O)C(C(C)O)NC(=O)c5csc(n5)C3(CC2)NC(=O)C(C)NC(=O)C(=C)NC(=O)C(C)NC(=O)C(C(C)CC)NC2C=Cc3c(C(C)O)cc(nc3C2O)C(=O)OC4C)n1)C(N)=O` (configuration not stated), the growth is 3.83% (active).

For `Cc1ccc(CN2CCC(C(=O)Nc3ccc(-c4cc5ccccc5[nH]4)cc3)CC2)o1`, the growth is 13.7% (inactive).

For the compound `Cc1cccc(CNc2c3ccccc3nc3ccccc23)c1`, the growth is 12.5% (inactive).

Turning to `C=C1C(=O)O[C@H]2[C@H]1CC/C(COC(=O)C(=O)c1c[nH]c3ccc(OC)cc13)=C\CC[C@@]1(C)O[C@@H]21`, the growth was -53.2% (active).

On to `COc1ccc(-c2nn(-c3cccc(NC(=O)c4ccc(N5CCOCC5)c(C(F)(F)F)c4)c3)cc2-c2ccncc2)cc1Cl`, for which the growth was 38.1% (inactive).

Take `COc1cccc(-c2nn(-c3ccccc3)cc2-c2ccnc(NCCCNS(=O)(=O)c3ccccc3)c2)c1`: the growth is 16% (inactive).

As for `COC(=O)C(O)c1ccccc1` (configuration not stated), the growth was 109% (inactive).

As to `COc1ccc2[nH]cc(C3(c4c[nH]c5ccc(OC)cc45)C(=O)Nc4ccc(F)cc43)c2c1`, the growth was -40.3% (active).

The values are drawn from PubChem BioAssay (NCI).
